For 50 compounds, Percent Effect results are on record in ChEMBL document CHEMBL3988442, “University of Dundee, Small-Polar-MMV Screening Library” (2021).

Structures are written as SMILES.

Test [1] concerns the target T1, Aspartate--tRNA(Asp/Asn) ligase (Mycobacterium tuberculosis (strain ATCC 25618 / H37Rv)) (UniProt P9WFW3). Note: in the data most compounds retested in dose-response had high values.
T1 sequence (whole entry): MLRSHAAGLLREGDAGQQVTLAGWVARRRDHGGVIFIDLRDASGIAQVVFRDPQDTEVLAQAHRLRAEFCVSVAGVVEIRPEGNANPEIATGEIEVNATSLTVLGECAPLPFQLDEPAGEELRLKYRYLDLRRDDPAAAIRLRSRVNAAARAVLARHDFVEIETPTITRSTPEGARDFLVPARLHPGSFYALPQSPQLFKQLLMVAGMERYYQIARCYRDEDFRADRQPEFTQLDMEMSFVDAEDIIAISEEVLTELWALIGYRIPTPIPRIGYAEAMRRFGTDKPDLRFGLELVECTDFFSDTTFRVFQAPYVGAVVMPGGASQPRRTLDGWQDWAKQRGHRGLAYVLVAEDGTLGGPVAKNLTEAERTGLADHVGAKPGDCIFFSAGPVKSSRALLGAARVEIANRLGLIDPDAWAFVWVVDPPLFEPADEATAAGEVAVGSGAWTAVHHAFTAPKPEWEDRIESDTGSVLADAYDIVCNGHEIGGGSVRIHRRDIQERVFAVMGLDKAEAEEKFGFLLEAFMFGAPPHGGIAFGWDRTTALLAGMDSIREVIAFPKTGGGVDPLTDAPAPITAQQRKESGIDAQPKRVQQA
The test can be described thus: Assay for Asp RNA synthetase-1 from Mycobacterium tuberculosis. The class given is functional. Also noted: scale not given: direction of the effect not stated beside the values. To be noted: 30 µM.

Test [2] has as its target Shiga toxin 2 (Escherichia coli O157:H7) (UniProt P09385+P09386). The experiment in a line: E. coli 0.157:H7 Shiga Toxin SOP - stx2 screening assay. To be noted: 30 µM. The class given is functional. Also on record: scale not given: direction of the effect not stated beside the values.

As for `Cc1cccc(CN2C[C@@H]3COC[C@]3(CNC(=O)c3ccsc3)C2)n1`, the Percent Effect in test [1] was -2.88%; in test [2], -15.8%.

As to `CC(C)c1ncncc1C(=O)N1CCCN(Cc2cccs2)CC1`, the Percent Effect in test [1] is -3.79%; in test [2] it was 6.52%.

`COC(=O)c1cccn1C1CCN(Cc2ccccc2)CC1`: the values for the Percent Effect in test [1] and in test [2] were 0.995% and -6.65%, respectively.

As for `Cc1cc(C2CCCN(C(=O)c3c(C)nn4cccnc34)C2)n[nH]1` (stereo not given), the results for the Percent Effect in test [1] and in test [2] were -6.19% and 7.06%, respectively.

Take `CN(C)S(=O)(=O)N1C[C@H](Oc2cccnc2)[C@H]2OCCC[C@H]21`: the results for the Percent Effect in test [1] and in test [2] were 2.32% and -12%, respectively.

With `Cc1cnn(CC2CCCN2Cc2ncc(-c3ccccc3)o2)c1` (stereo not given), the Percent Effect in test [1] came to 4.6%; in test [2], 25.3%.

Regarding `CS(=O)(=O)NCc1ncn2c1CN(C(=O)CC1CCCC1)CCC2`, the figures for the Percent Effect in test [1] and in test [2] were -2.09% and -6.05%, respectively.

With `Cc1ccc(CN2CC(C(=O)Nc3ccccc3)C3(CCOCC3)C2)s1` (stereo not given), the Percent Effect in test [1] is 8.04%; in test [2] it was -1.18%.

On to `COc1ccc(NC(=O)Cn2nc(C)ccc2=O)cc1OC`, for which the Percent Effect in test [1] was -0.697%; in test [2] it was -5.66%.

For `C=C1c2ccccc2C(=O)N1CCC(=O)N1CCNC(=O)C1`, the Percent Effect in test [1] was -2.35%; in test [2], 25.2%.

Turning to `CCN1CCC(CNCc2cc(OC)ccc2OC)C1` (stereo not given), the Percent Effect in test [1] was -3.93%; in test [2] it was -21.3%.

`CN1CCCN(C[C@@H]2CN(C(=O)CCC3CCCC3)C[C@@H]2CO)CC1`: the Percent Effect in test [1] was 6.99%; in test [2], -19.6%.

`Cc1cccc(C(=O)Nc2ccc(OC3CCN(C)CC3)cc2)c1`: the Percent Effect in test [1] was 0.862%; in test [2] it was -60.2%.

Consider `CC(C)N1CC(C(=O)NCCc2csc(-c3ccncc3)n2)CC1=O` (stereo not given), for which the figures for the Percent Effect in test [1] and in test [2] were 2.56% and -26.5%, respectively.

Take `CC(NC1CCN(CCS(C)(=O)=O)CC1)c1ccc(Cl)cc1` (stereo not given): the Percent Effect in test [1] was 7.04%; in test [2], -1.87%.

Take `Cc1cnn(CC2CCCN2Cc2coc(-c3ccccc3)n2)c1` (stereo not given): the Percent Effect is -5.72% in test [1] and -30.1% in test [2].

For the compound `c1cnc2c(c1)cc([C@H]1CCCO1)n2CCN1CCOCC1`, the Percent Effect was 7.52% in test [1] and 12.7% in test [2].

Turning to `O=C(O)c1cc2c(nc1O)CC(c1cccs1)CC2=O` (stereo not given), the Percent Effect in test [1] is 2.79%; in test [2], -19.6%.

Consider `CS(=O)(=O)NCc1nnc2n1CCN(Cc1cccs1)C2`, for which the Percent Effect in test [1] was -4.17%; in test [2], 3.79%.

Consider `Cc1ccc(CN2Cc3nnn(C)c3C(COCCN(C)C)C2)s1` (stereo not given), for which the results for the Percent Effect in test [1] and in test [2] were -3% and -6.76%, respectively.

With `CCc1nc(CN2CCCN(c3nc4ccccc4o3)CC2)no1`, the Percent Effect is 5.41% in test [1] and -69.6% in test [2].

In the case of `Cc1ccc(CN2CCCn3c(nc(Cn4cncn4)cc3=O)C2)s1`, the values for the Percent Effect in test [1] and in test [2] were -1.14% and -10.9%, respectively.

As for `COc1nc(C)cc(C)c1CNC(=O)N(C)Cc1cnn(C)c1`, the Percent Effect worked out at 4.2% in test [1] and 6.51% in test [2].

For `OCC1CCCN1c1cc(NCc2ccc(Cl)s2)ncn1` (stereo not given), the figures for the Percent Effect in test [1] and in test [2] were 0.451% and -31.6%, respectively.

As to `COCCn1cc2c(n1)C(CNCc1ccc(F)cc1)OCC2` (stereo not given), the results for the Percent Effect in test [1] and in test [2] were 1.2% and -6.53%, respectively.

On to `CCNc1cc2c(nn1)CCN(C(=O)Cc1noc3ccccc13)C2`, for which the Percent Effect was -2.87% in test [1] and 24.9% in test [2].

Turning to `CCOCCN1CCCC(c2cc(C(N)=O)[nH]n2)C1` (stereo not given), the results for the Percent Effect in test [1] and in test [2] were -2.28% and -7.08%, respectively.

`CNC(=O)CS(=O)(=O)Cc1cc(Cl)c2c(c1)OCCCO2`: the Percent Effect was 0.857% in test [1] and 0.921% in test [2].

`COc1ccccc1OCc1cc(C(=O)N2C[C@H](O)[C@@H](N(C)C)C2)n[nH]1`: the Percent Effect in test [1] is 0.529%; in test [2], -9.19%.

Regarding `Cc1nc(C)n(CC2CCCN(c3ncnc4[nH]ccc34)C2)n1` (stereo not given), the Percent Effect is -1.82% in test [1] and 2.99% in test [2].

On to `CC(NC(=O)NCCCN(C)S(C)(=O)=O)c1cccc(Cl)c1` (stereo not given), for which the Percent Effect was 1.12% in test [1] and -9.29% in test [2].

`COc1cccc(CN2CCCC3(CCN(C(=O)[C@H]4CCCO4)C3)C2)c1` (stereo not given in full): the values for the Percent Effect in test [1] and in test [2] were 2.84% and 5.38%, respectively.

Take `Cc1cccc(CN(Cc2ccc(C)o2)C2CC(C)(C)NC(C)(C)C2)n1`: the Percent Effect in test [1] is -1.8%; in test [2] it was 3.65%.

As for `Cc1cnn(CC2CCCN2C(=O)CCc2c(C)noc2Cl)c1` (stereo not given), the figures for the Percent Effect in test [1] and in test [2] were 2.73% and -4.86%, respectively.

For the compound `O=C(NCCc1cccnc1)N1CCCC1c1ccsc1` (stereo not given), the Percent Effect in test [1] is -2.72%; in test [2], 1.93%.

Consider `O=C(NCCNc1ncccn1)C1CCN(CC(F)(F)F)CC1`, for which the Percent Effect in test [1] turned out to be 2.17%; in test [2], 21.6%.

For `c1cncc(COCC2CN(Cc3ccco3)Cc3ccnn3C2)c1` (stereo not given), the results for the Percent Effect in test [1] and in test [2] were 1.51% and -12.8%, respectively.

In the case of `Cc1cccc(C(=O)N2CCC(Cc3cnc4[nH]ccc4c3)CC2)n1`, the values for the Percent Effect in test [1] and in test [2] were 4.87% and 5.08%, respectively.

For the compound `Cc1nc(N2CCCC2)nc2c1CCN(Cc1ccco1)CC2`, the Percent Effect is 8.76% in test [1] and -55.7% in test [2].

Take `Cc1oc(C)c(C(=O)NCc2cccc(NC(=O)CN(C)C)c2)c1C`: the Percent Effect in test [1] was -5.4%; in test [2], -39.7%.

Regarding `CC(=O)c1cccc(OCCCC(=O)N(C)CCc2ccncc2)c1`, the Percent Effect in test [1] was -0.591%; in test [2] it was -45.6%.

Consider `COc1ccc(CNCC(C)Oc2ccccn2)cc1Br` (stereo not given), for which the figures for the Percent Effect in test [1] and in test [2] were -3.54% and -30.6%, respectively.

With `Cc1nn(C)c(C)c1C1CCCN1Cc1noc(C2CC2)n1` (stereo not given), the Percent Effect in test [1] came out at 6.1%; in test [2], 16.3%.

With `Cn1cccc1C(=O)N1CCC2(CC1)CN(c1ccccn1)CCO2`, the Percent Effect was 7.46% in test [1] and -7.72% in test [2].

As for `O=c1c2sccc2nc2n1CCN(Cc1cccs1)CC2`, the Percent Effect was 6.74% in test [1] and 8.96% in test [2].

`CN(C)CC1CN(c2cnc3ccccc3n2)CCO1` (stereo not given): the Percent Effect in test [1] was -3.4%; in test [2], -17.5%.

As for `CCn1nc(C)c2ncnc(NCC(=O)N3CCOCC3)c21`, the results for the Percent Effect in test [1] and in test [2] were -3.08% and -16.4%, respectively.

For `Cc1cc(-c2nnn(CCNS(C)(=O)=O)n2)ccc1F`, the Percent Effect was -2.07% in test [1] and -10.6% in test [2].

Regarding `CCCn1ccc(C(=O)N2CCC(C)CC2)n1`, the results for the Percent Effect in test [1] and in test [2] were 3.36% and -27.6%, respectively.

As for `CC(NC1(CNC(=O)Cn2cccn2)CCOCC1)c1ccccc1` (stereo not given), the results for the Percent Effect in test [1] and in test [2] were -0.24% and 10.6%, respectively.
